Reference: PubChem BioAssay AID2315 (National Center for Advancing Translational Sciences (NCATS), 2010)
“And” between values parts separate entries of the source, which are not always exact repeats. Equal entries are not always repeated. Hit rate of the full screen: of about 290,000 compounds, about 27,000 (9.3%) were called active. The sample holds actives, similar compounds and a random draw of the others, so the mix is not that of the screen. A number with no mark means an inactive call. No stated cut-off is given here; in the data, active means inhibition mostly above about 28% (no sharp cut-off); inactive means mostly below about 43%.

Test: A qHTS for Small Molecule Inhibitors of Shiga Toxin; on inhibition: 0% is about no effect
Settings: Vero cells, Shiga toxin protein synthesis inhibition reporter; at 38.7 µM, active compounds read high
CCOC(=O)c1ccc(NC2Nc3cc(C)nn3S2)cc1 (stereo not given) showed an inhibition of 37.2%.
In the case of CC(C)(C)OC(=O)CNC(=O)c1[nH]cnc1C(=O)N[C@@H](Cc1ccccc1)C(=O)OCc1ccccc1, the inhibition is reported as 7.26%.
For CC(C)c1cc(C(=O)N/N=C/C(Br)=C/c2ccccc2)n[nH]1, the inhibition was 47.5% (active).
For OCCCNc1nccc(-c2cc(Nc3cccc(Cl)c3)ncn2)n1, the inhibition was 51.3% (active).
With Cc1ccc(C(=O)NNC2=Nc3cc([N+](=O)[O-])ccc3OC2)cc1 the inhibition was 40.3%.
COCCCNC(=O)CNC(=O)c1nn(-c2ccc(OC)cc2)c(=O)c2ccccc12 gave an inhibition of -3.74%.
For COc1ccc(C(=O)Nc2ccc(C(=O)NCC3CCCO3)cc2)c(OC)c1OC (stereo not given), the inhibition was -2.17%.
Cc1ccc(NC(=O)C2CCN(S(=O)(=O)c3ccc4c(c3)NC(=O)CO4)CC2)cc1C gave an inhibition of -2.09%.
In the case of CCN(CC)S(=O)(=O)c1ccc(N2CCOCC2)c(NC(=O)C2CSC3(C)CCC(=O)N23)c1 (stereo not given), the inhibition is reported as -6.24%.
For COc1ccc(S(=O)(=O)c2c[nH]c(=S)[nH]c2=O)cc1Cl, the inhibition was -4.21%.
For Cn1cc(CNC(=O)c2ccc(OC3CCN(Cc4ccccn4)CC3)cc2)cn1, the inhibition was 4.02%.
Compound Cc1c(NC(=O)CCCOc2ccccc2)cccc1[N+](=O)[O-] has an inhibition of 10.4%.
CCc1ccc(C(=O)NC(=S)Nc2ccccc2N2CCOCC2)cc1 gave an inhibition of -5.58%.
In the case of COc1cccc(NC(=O)CN2CCN(CC(=O)Nc3ccccc3Cl)CC2)c1, the inhibition is reported as -8.02%.
Compound CCOc1ccccc1N1CCN(C(=O)c2ccc3[nH]c(C)c(C)c3c2)CC1 has an inhibition of -2.3%.
For COc1ccnc2c1c(=O)n(Cc1cccc(F)c1)c(=O)n2C, the inhibition was -2.76%.
With O=C(c1ccc2nc(N3CCOCC3)sc2c1)N1CCN(c2ccc(Cl)cc2)CC1 the inhibition was -6.87%.
With CCn1cc(C(=O)OCC(=O)Nc2cccc(C)c2)c(=O)c2ccc(C)nc21 the inhibition was 12.3%.
In the case of CC(=O)c1cnc(-c2ccccc2)s1, the inhibition is reported as 59% (active).
Work on CCOC(=O)c1c(NC(=O)/C=C/c2ccco2)sc(C)c1C yielded an inhibition of -12.1%.
CCOc1ccc(NC(=O)CC2NCCNC2=O)cc1 (stereo not given) gave an inhibition of 13.1%.
In the case of O=C(Nc1ccc(Cl)cn1)c1cnn2cccnc12, the inhibition is reported as 85.1% (active).
In the case of Cc1c(C=O)c2ccccc2n1CCOc1ccccc1, the inhibition is reported as 31.9%.
For COc1ccc(-c2c(C#Cc3ccccc3)c3ccccc3n2C)cc1, the inhibition was 43.7% (active).
Cc1ccc(NS(=O)(=O)c2ccc3c(c2)n(C)c(=O)c(=O)n3C)c(C)c1 showed an inhibition of -7.48%.
For Cc1cc(/C=C2\SC(=O)N(C)C2=O)c(C)n1-c1cccc(C(=O)O)c1, the inhibition was 3.52%.
Cc1[nH][nH]c(=O)c1N=Nc1ccccc1 gave an inhibition of -4.84%.
In the case of Cn1nccc1NS(=O)(=O)c1ccc(F)cc1, the inhibition is reported as 160% (active).
Work on CCN(CC)CCCNC(=O)c1cc2c(=O)[nH]c3ccc(C)cc3c2s1 yielded an inhibition of -4.39%.
Cc1cc(C(=O)NC2CCN(Cc3ccccc3)CC2)n[nH]1 showed an inhibition of -10.2%.
CCCCNC(=O)N1CCCC(N(C)CCc2ccc(OC)c(OC)c2)C1 (stereo not given) gave an inhibition of -2.02%.
Cc1cc(C)cc(Oc2c(C(F)(F)F)oc3cc(OCC(=O)O)ccc3c2=O)c1 showed an inhibition of -4.45%.
With Cc1ccc2nc(SCc3cn4c(C)cc(C)nc4n3)[nH]c2c1 the inhibition was -3.11%.
For CCCCC(=O)NCc1ccc(F)cc1, the inhibition was 21.3%.
In the case of COc1ccccc1OCC(=O)O/N=C(\N)c1ccccn1, the inhibition is reported as 55.8% (active).
For C=CCCN(C(Cc1ccccc1)C(=O)OC)S(=O)(=O)c1cc(Br)ccc1Br (stereo not given), the inhibition was 2.22%.
For CC1CC(=O)N(CC(=O)Nc2cccc(Cl)c2)c2ccccc2S1(=O)=O (stereo not given), the inhibition was -4.68%.
COc1ccc(C(=O)NCc2cn3ccccc3n2)cc1 gave an inhibition of 8.12%.
Cc1nn(-c2ccccc2)c(C)c1/C=C/C(=O)OC(C)C(N)=O (stereo not given) gave an inhibition of -6.62%.
In the case of Cc1ccc(-n2nc3ccc(NC(=O)/C=C/c4ccco4)cc3n2)cc1C, the inhibition is reported as 63.8% (active).
O=C(CCCN1C(=O)/C(=C/c2cccs2)SC1=S)Nc1ccc(O)cc1 gave an inhibition of 42.3%.
Compound N#Cc1ccc(CSc2nnc3ccccn23)cc1 has an inhibition of -7.41%.
With COC(=O)c1cc(Cl)c(NC(=O)c2ccco2)cc1OC the inhibition was 29.6%.
O=C(COc1ccc(Cl)cc1Cl)NCCCNC(=O)c1cnccn1 showed an inhibition of -3.62%.
Cn1c(=O)c2c(nc(N3CCCCCC3)n2CC(=O)c2ccc(Br)cc2)n(C)c1=O showed an inhibition of 2.71%.
For CC1Cc2ccccc2N1C(=O)CSc1nc2ccccc2o1 (stereo not given), the inhibition was 94.1% (active).
In the case of COc1cc2ccccc2cc1C(=O)Nc1ccc(NC(=O)c2cccs2)cc1, the inhibition is reported as 15.8%.
For C/C(=N\NC(=O)Cc1ccc(F)cc1)c1ccc(F)cc1, the inhibition was 11.6%.
For COc1ccc(NC(C(=O)Nc2cccc(C(C)=O)c2)c2ccccc2)cc1 (stereo not given), the inhibition was 27.6% (active).
For COC(=O)c1cc(C)sc1NC(=O)CC1Nc2ccccc2NC1=O (stereo not given), the inhibition was 46.2%.
O=C(c1n[nH]c2c1CCC2)N1CCCC(Nc2cccc(F)c2)C1 (stereo not given) gave an inhibition of -2%.
Work on COc1cc(C(=O)NC2CCN(Cc3ccccc3)CC2)cc(Cl)c1OC(C)C yielded an inhibition of 2.17%.
In the case of Cc1csc(SCC(=O)Nc2sccc2C#N)n1, the inhibition is reported as 34%.
In the case of COc1ccc2c(c1)C(=C(C#N)C#N)C(=O)N2CCc1ccccc1, the inhibition is reported as 6.44%.
Compound O=C(c1cccc(Cl)c1)N1CCN(Cc2ccccc2)CC1 has an inhibition of -19.8%.
For CSc1ncccc1C(=O)NCc1ccccc1Cl, the inhibition was -6.54%.
Compound COc1ccc(S(=O)(=O)N(CC(=O)NCc2ccco2)c2ccc(F)cc2)cc1 has an inhibition of 35.2%.
In the case of Cc1ccc(S(=O)(=O)c2nnn3c2nc(N2CCN(c4ccccn4)CC2)c2ccccc23)cc1, the inhibition is reported as -12%.
Work on COc1ccc(NC(=O)c2sc3nc(C)nc(N4CCN(c5ccccn5)CC4)c3c2C)c(OC)c1 yielded an inhibition of -5.19%.
CC(=O)N1c2ccc(S(=O)(=O)NCCC(=O)N(C)C3CCCCC3)cc2CC1C (stereo not given) gave an inhibition of 2.29%.
With Cc1[nH]n(-c2ccc(Cl)cc2)c(=O)c1/C=N/n1c(C)nc2ccccc2c1=O the inhibition was 38.2%.
For CC(=O)Nc1ccc(-c2cn3cccnc3n2)cc1, the inhibition was 52.4% (active).
Work on N#Cc1c(-c2ccccc2)cc(-c2ccccc2)nc1SCC(=O)O yielded an inhibition of -7.81%.
In the case of FC(F)(F)c1nnc2sc(-c3ccco3)nn12, the inhibition is reported as 7.08%.
With O=C(CSc1cccc[n+]1[O-])c1ccc(Cl)cc1 the inhibition was 5.16%.
O=C(CSc1nnc2ccc(-c3ccncc3)nn12)N1CCCCC1 gave an inhibition of -15.9%.
Work on COc1cc(CCC(=O)OCC(=O)Nc2cccc(S(N)(=O)=O)c2)cc(OC)c1OC yielded an inhibition of -3.91%.
In the case of Brc1ccc(C2=NCCC(c3ccccc3)O2)cc1 (stereo not given), the inhibition is reported as “inactive”.
In the case of COc1cc(SC)ccc1C(=O)NCCOc1ccccc1Cl, the inhibition is reported as 72.6% (active).
Work on CSc1ccccc1NC(=O)CN(C)CC(=O)Nc1cccc(Br)c1 yielded an inhibition of -0.946%.
O=C1CCCN2N=C(SCC(=O)Nc3ccc(Br)cc3)SC2=N1 showed an inhibition of -4.09%.
Compound NC(=O)C(Cc1ccccc1)NC(=O)C12CC3CC(CC(C3)C1)C2 (stereo not given) has an inhibition of -10.9%.
In the case of O=C(Cn1ncc2c3ccccc3n(Cc3ccccc3)c2c1=O)NCCCN1CCOCC1, the inhibition is reported as 10.5%.
In the case of Brc1ccc(-c2nnc(-c3ccccc3)o2)o1, the inhibition is reported as 71.5% (active).
For COc1ccc(-n2c(=O)[nH]c3cc(C(=O)NCCc4ccc(OC)c(OC)c4)ccc3c2=O)c(OC)c1, the inhibition was 3.16%.
In the case of O=C(CSc1cccc[n+]1[O-])c1ccc(-c2ccccc2)cc1, the inhibition is reported as 142% (active).
COC(=O)c1sccc1NC(=O)c1ccc(Cl)cc1 showed an inhibition of -2.96%.
Work on COc1ccc(/C=N/NC(=O)c2ccncc2)cc1CN1CCCc2ccccc21 yielded an inhibition of -1.95%.
CC1CC(C)CN(S(=O)(=O)c2cccc3nonc23)C1 (stereo not given) gave an inhibition of -8.46%.
For COCCNC(=O)C1CCN(C(=O)C2CC(=O)N(c3ccc(C)cc3)C2)CC1 (stereo not given), the inhibition was -14.7%.
With CCn1cc(C(=O)N2CC(C)CC(C)C2)c(=O)c2cc(S(=O)(=O)N3CCCC3)ccc21 (stereo not given) the inhibition was -9.23%.
For CC(C)n1c(O)c(N=Nc2ccccn2)c2ccccc21, the inhibition was 11.1%.
CCCCNC(=O)Nc1c(C)cc(SC#N)cc1C gave an inhibition of 12.6%.
For O=C(Nc1ccc(Br)cn1)c1ccc([N+](=O)[O-])o1, the inhibition was 50.9% (active).
COC(=O)c1cccc(C(=O)N2CCC(CCC(=O)NCc3ccc(F)cc3)CC2)c1 showed an inhibition of -4.62%.
In the case of CCN(CC)C(=O)CSc1ncnc2c1cnn2-c1ccccc1, the inhibition is reported as 66.2% (active).
With Cc1cc(C(=O)N/N=C\C(Br)=C\c2ccccc2)c(C)o1 the inhibition was 54.6%.
For O=c1[nH]c(=S)n(C2CC2)c(O)c1/C=N/N1CCOCC1, the inhibition was -6.68%.
Compound COc1ccc(C(=O)NC(C)Cn2nc(C)cc2C)cc1OC1CCN(C(C)=O)CC1 (stereo not given) has an inhibition of -5.64%.
With COc1ccc(/C=C2\N=C3CCCN3C2=O)cc1 the inhibition was 84.4% (active).
In the case of O=C(NCCc1ccccc1)C1CCN(S(=O)(=O)c2ccc(Br)s2)CC1, the inhibition is reported as 9.64%.
COc1ccc(C(=O)NCC(=O)N/N=C/c2cccnc2)cc1 showed an inhibition of -9.22%.
In the case of CCCCN(CC)C(=O)C1CCCN(S(=O)(=O)c2cccc3nsnc23)C1 (stereo not given), the inhibition is reported as -4.85%.
For CC(=O)Nc1ccc(NC(=O)c2sc3nc4c(c(-c5ccc(C)cc5)c3c2N)CCC4)cc1, the inhibition was -4.09%.
In the case of CCN1C(=O)/C(=C2/Sc3ccccc3N2CCCS(=O)(=O)O)SC1=S, the inhibition is reported as 13.4% and -2.41%.
